Results reported in PubChem BioAssay AID1851 (National Center for Advancing Translational Sciences (NCATS), 2009).
The whole screen tested about 16,000 compounds, of which about 5,700 (36%) were called active. About 24% were inconclusive and are not listed. Calls come from the whole dose curve; as a rule, active = well fitted curve in the direction sought with a large enough effect; inconclusive = small, poorly fitted or top-dose-only effect, or effect the other way; inactive = no such curve, though single readings can be large or run the other way. The list shows a part of the results.

target: Cytochrome P450 1A2 (Homo sapiens) (UniProt P05177); test: Cytochrome panel assay with activity outcomes; conditions: recombinant CYP, pro-luciferin dealkylation, luminescence, p450-cyp1a2; series mostly up to 57.1 µM; activity, negative = inhibition: at the top concentration
% is set by controls: 0 for no effect and ±100 for the full control effect.

Cytochrome P450 1A2 (Homo sapiens), sequence (P05177 whole entry, looked up): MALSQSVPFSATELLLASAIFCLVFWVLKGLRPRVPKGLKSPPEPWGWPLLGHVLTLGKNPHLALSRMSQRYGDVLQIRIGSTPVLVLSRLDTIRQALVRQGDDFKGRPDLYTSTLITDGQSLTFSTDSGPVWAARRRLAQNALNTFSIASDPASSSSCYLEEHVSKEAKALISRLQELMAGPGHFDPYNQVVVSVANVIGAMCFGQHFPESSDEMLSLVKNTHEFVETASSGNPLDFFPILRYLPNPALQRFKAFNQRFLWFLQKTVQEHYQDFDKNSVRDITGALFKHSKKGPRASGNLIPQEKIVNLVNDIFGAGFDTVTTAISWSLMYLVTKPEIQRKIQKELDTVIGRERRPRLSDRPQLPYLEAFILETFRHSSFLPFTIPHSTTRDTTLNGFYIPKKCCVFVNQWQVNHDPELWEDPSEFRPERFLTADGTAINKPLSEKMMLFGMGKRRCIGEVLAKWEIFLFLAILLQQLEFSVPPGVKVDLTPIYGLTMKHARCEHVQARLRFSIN

Row | Structure (SMILES) | AC50 | activity, negative = inhibition
1 | O=C(CSc1ccccc1C(=O)O)NCc1ccco1 | – | 8.39% (inactive)
2 | Cc1cccc(NC(=S)c2nc3ccccc3s2)c1 | 1.12 µM (active) | –
3 | CN(C)Cc1ccccc1-c1nccc(N(C)C)n1 | 12.6 µM (active) | –
4 | NCCc1nc(-c2nc(C(=O)O)cs2)cs1 | – | -15.8% [at 11.4 µM] (inactive)
5 | O=C(NCCc1ccc(Cl)cc1)C1CCN(S(=O)(=O)N2CCC3(CC2)OCCO3)CC1 | – | -3.74% (inactive)
6 | CCO/C([O-])=N/c1c[n+](N2CCOCC2)no1 | – | -15.8% [at 25.6 µM] (inactive)
7 | Cc1cnc(CNc2nc(-c3ccccc3C)nc3ccccc23)cn1 | 3.16 µM (active) | –
8 | CC(=O)NS(=O)(=O)c1ccc(NC(=S)NC(=O)c2ccco2)cc1 | – | 7.37% (inactive)
9 | COc1ccc(-n2nc(C(=O)NCC(=O)Nc3ccccn3)c3ccccc3c2=O)cc1 | – | -4.65% (inactive)
10 | COc1ccc(O[C@H]2C=C[C@@H](c3ccccc3)O[C@H]2CO/N=C2/c3cc(OC)ccc3O[C@@H](c3cccc(OC)c3)[C@H]2O)cc1 | – | 1.3% [at 11.4 µM] (inactive)
11 | COc1cc(/C=C(/NC(=O)c2ccccc2Cl)C(=O)O)cc(OC)c1OC | – | -2.92% (inactive)
12 | COc1ccc(NC(=O)N2CC3(CCN(S(=O)(=O)c4ccccc4)CC3)C2)cc1 | – | -22.4% (inactive)
13 | CC[C@@H](CS(=O)(=O)O)[N+](=O)[O-] | – | -0.979% [at 11.4 µM] (inactive)
14 | CO[C@@H]1COC(=O)[C@@H](C)NC(=O)C/C=C\[C@@H](C)[C@H](NS(=O)(=O)c2ccc(C)cc2)COC(=O)[C@H](C)NC(=O)C/C=C\[C@H]1C | – | 1.37% [at 11.4 µM] (inactive)
15 | c1ccc(CNc2ncncc2-c2cccnc2)cc1 | 2.51 µM (active) | –
16 | COc1ccc(NC(C)=O)cc1NC(=O)CN1CCN(CC(=O)Nc2ccccc2Cl)CC1 | – | -22.7% (inactive)
17 | Cc1cc2c(c(=O)o1)[C@@H](O)[C@H]1O[C@@H]1C2=O | – | -3.99% [at 11.4 µM] (inactive)
18 | O=C1C=C(NCCc2cc(Br)c(O)c(Br)c2)C(=O)c2ncccc21 | 3.16 µM (active) | –
19 | CCOC(=O)C(C)(C)[C@H](O)C(C)C | – | -1.66% [at 11.4 µM] (inactive)
20 | COc1ccc(-n2c(=S)[nH]c3cc(C(=O)NCCCN4CCCC4=O)ccc3c2=O)cc1 | 25.1 µM (active) | –

Row | Structure (SMILES) | AC50 | activity, negative = inhibition
21 | COc1ccc(Oc2ncc3nc(-c4cc(F)cc(F)c4)c(=O)n(C)c3n2)cc1 | 3.16 µM (active) | –
22 | C#CCCCCCCCCCCCCCCCC(=O)O | 6.31 µM (active) | –
23 | COc1ccc2c(c1[N+](=O)[O-])CCC/C2=N/OC(=O)c1ccccc1SC | 0.794 µM (active) | –
24 | CCOc1ccc2nc(NC(=O)c3ccc(S(=O)(=O)N4CCOCC4)cc3)sc2c1 | – | -13.6% (inactive)
25 | CC(C)(C)C(=O)OCOC(=O)[C@@H]1N2C(=O)[C@@H](NC(=O)[C@H](N)c3ccccc3)[C@H]2SC1(C)C | – | -6.18% [at 25.6 µM] (inactive)
26 | COCC(=O)N1CCC2(CCCN(c3ncccn3)C2)CC1 | – | -20.4% (inactive)
27 | Cc1ccc(CCN2CC(C(=O)NC3CCCC3)CC2=O)cc1 (centres undefined) | – | -27.7% (inactive)
28 | C=CCNC(=S)N/N=C/c1ccc(-c2cc(Cl)ccc2Cl)o1 | 0.112 µM (active) | –
29 | COCC(=O)N1CCC2(CC1)CCN(c1ncccn1)CC2 | – | 1.86% (inactive)
30 | CCCC(c1cc(C(C)(C)C)c(O)cc1C)c1cc(C(C)(C)C)c(O)cc1C | – | -12.3% [at 2.29 µM] (inactive)
31 | c1ccc(CCSc2nccn2-c2ccccc2)cc1 | 1.78 µM (active) | –
32 | CN1CCN(c2ncc3nc(-c4cc(F)cc(F)c4)c(=O)n(C4CC4)c3n2)CC1 | 15.8 µM (active) | –
33 | Cc1ccc(S(=O)(=O)N(CC(=O)N2CCN(c3ccc(F)cc3)CC2)C2CCCCC2)cc1 | – | 0.812% (inactive)
34 | c1ccc(-c2nnc(SCc3nc4ccccc4[nH]3)n2Cc2ccco2)cc1 | 14.1 µM (active) | –
35 | C=CCn1c(SCC(=O)Nc2ncc(Cc3ccc(Br)cc3)s2)nnc1-c1ccncc1 | – | -21.6% (inactive)
36 | COc1ccc2nc(/N=C\N(C)C)sc2c1 | 0.631 µM (active) | –
37 | Cc1noc(C)c1C(=O)N1CCC2(CCN(Cc3nccs3)CC2)CC1 | 12.6 µM (active) | –
38 | CC(C)CO/N=C1/C[C@@H](O)[C@@H](O)[C@@H]2[C@@H]3C(=O)N(Cc4ccc5c(c4)OCO5)C(=O)[C@H]3CC[C@@H]12 | – | -7.54% [at 11.4 µM] (inactive)
39 | COc1cccc(-c2cc(NCc3cnc(C)cn3)ncn2)c1 | 5.01 µM (active) | –
40 | c1ccc(-c2nccc(-c3ccc(-n4cnc5ccccc54)cc3)n2)nc1 | 10 µM (active) | –

Row | Structure (SMILES) | AC50 | activity, negative = inhibition
41 | O=c1[nH][nH]c(C(F)(F)F)c1C=Nc1ccccc1Cl | 14.1 µM (active) | –
42 | CO[C@@H]1/C=C\O[C@@]2(C)Oc3c(C)c(O)c4c(c3C2=O)C(=N[C@H]2CC[C@H](O)O[C@@H]2C)C=C(NC(=O)/C(C)=C\C(=O)[C@@H]2C[C@@H]2[C@@H](O)[C@H](C)[C@@H](O)[C@H](C)[C@H](OC(C)=O)[C@@H]1C)C4=O | – | -9.54% [at 11.4 µM] (inactive)
43 | FC(F)(F)c1ccccc1-c1cc(NCc2ccccc2)ncn1 | 12.6 µM (active) | –
44 | Cn1c(C(=O)NCC2CCCO2)cc2c(=O)n3ccccc3nc21 (centres undefined) | 2.24 µM (active) | –
45 | COCCn1c(=O)c(-c2ccccc2)nc2cnc(Oc3ccccc3)nc21 | 1.58 µM (active) | –
46 | Nc1nc(SCc2ccc([N+](=O)[O-])cc2)c2ncn([C@@H]3O[C@@H](CO)[C@@H](O)[C@H]3O)c2n1 | – | -8.58% (inactive)
47 | C[N+]1(CCC(=O)c2ccco2)CC2CCC(CC2)C1 (centres undefined) | – | -10.2% [at 11.4 µM] (inactive)
48 | CO[C@@H]1/C=C\CC(=O)N[C@@H](C)C(=O)OC[C@@H](OC)[C@H](C)/C=C\CC(=O)OC[C@H]1C | – | -4.89% [at 11.4 µM] (inactive)
49 | CSCC[C@@H]1NC(=O)C/C=C\[C@@H](C)COC(=O)[C@@H](C)COC1=O | – | 4.43% [at 11.4 µM] (inactive)
50 | c1cncc(-c2nccc(NCc3cccs3)n2)c1 | 0.2 µM (active) | –
51 | O=C(O)c1ccccc1N/N=C\c1ccnc2ccccc12 | 11.2 µM (active) | –
52 | CS(=O)(=O)N1CCC2(CCN(C(=O)Nc3cccc(C#N)c3)CC2)CC1 | – | 3.5% (inactive)
53 | CSc1ccccc1NC(=O)CSCc1ccc(C)cc1 | 7.08 µM (active) | –
54 | OCCCNCc1ccccn1 | – | -20% [at 2.29 µM] (inactive)
55 | CCCC(O)(CCC)C(=O)NN1CCCCC1 | – | -7.66% (inactive)
56 | CCC(=O)NC(NC(=O)CC)C(Cl)Cl | – | -1.98% (inactive)
57 | CSCC[C@@H]1NC(=O)C/C=C\[C@@H](C)COC(=O)[C@H](C)COC1=O | – | -2.99% [at 11.4 µM] (inactive)
58 | CC1(C)CC(=O)C([C@H]2C3=C(CC(C)(C)CC3=O)Oc3ccccc32)C(=O)C1 | – | -6.77% (inactive)
59 | CCCc1c(O)c2ccccc2n(-c2ccccc2)c1=O | 14.1 µM (active) | –
